High-throughput results: PubChem BioAssay, National Center for Advancing Translational Sciences (NCATS)
Most compounds without a hit are left out; they make up all but 6% or so of the library.
D3 ag = qHTS of D3 Dopamine Receptor Agonist: qHTS. D(3) dopamine receptor (Homo sapiens), P35462. D3R DiscoveRx beta-arrestin cells, luminescence, 90 min. max activation, %. hit rate 0.58% among 410,000. AID 652048, 2013; in the data active means max activation above about 30%; further: 0% is about no effect
Target sequence (P35462 whole entry, looked up): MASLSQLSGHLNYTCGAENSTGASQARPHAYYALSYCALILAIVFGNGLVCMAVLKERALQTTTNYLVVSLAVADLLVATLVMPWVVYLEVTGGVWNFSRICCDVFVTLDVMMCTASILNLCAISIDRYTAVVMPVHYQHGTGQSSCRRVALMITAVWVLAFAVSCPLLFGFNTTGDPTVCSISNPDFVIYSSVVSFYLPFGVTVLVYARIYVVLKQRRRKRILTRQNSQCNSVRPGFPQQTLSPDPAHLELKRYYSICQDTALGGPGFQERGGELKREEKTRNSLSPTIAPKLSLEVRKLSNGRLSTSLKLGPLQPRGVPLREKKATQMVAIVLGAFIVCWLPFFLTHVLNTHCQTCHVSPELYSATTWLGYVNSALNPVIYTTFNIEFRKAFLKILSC
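Agonist mode: compounds and dopamine controls were applied to plated cells for 90 min at 37 degrees C after an overnight attachment at 1500 cells/well. Luminescent read-out followed 30 - 60 minutes at room temperature with DiscoveRx detection reagent.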
D1 antagonist = Antagonist of Human D 1 Dopamine Receptor: qHTS. hit rate 3.2% among 360,000. HEK293 TREx D1 cells, calcium flux, dopamine EC80; hits give low values. AID 504652, 2011. D(1A) dopamine receptor (Homo sapiens), P21728. activity change, negative = inhibition, % at 10 µM; in the data active means activity change below about -30%; further: on the % scale 0 is the no-effect control and ±100 the full control effect
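Kinetic fluorescence of a calcium dye serves as the read-out. D1-expressing Hek293 Trex cells, induced overnight at 30 C, are exposed to compound for 180 s before an EC80 dopamine addition, then read 180 s further.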
DRD3 antagonist = qHTS of D3 Dopamine Receptor Antagonist: qHTS; D(3) dopamine receptor (Homo sapiens), P35462; D3R cells, DiscoveRx beta-arrestin luminescence, antagonist mode; hits give low values; max response, negative = inhibition, %; hit rate 2.5% among 360,000; AID 652054, 2013; in the data active means max response below about -50%; inconclusive means no clear call, values can overlap the other calls; further: on the % scale 0 is the no-effect control and ±100 the full control effect
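Cells expressing the human receptor were seeded at 1500 cells/well, incubated overnight at 37 degrees C in 5% CO2, then exposed to library compounds with dopamine controls for 90 minutes at 37 degrees C before luminescent detection.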
D1 potentiator = Potentiators of Human D1 Dopamine Receptor: qHTS; HEK293 TREx D1 cells, calcium flux, dopamine EC20 potentiation; potentiation, % at 10 µM; hit rate 0.036% among 360,000; AID 504651, 2011; in the data active means potentiation above about 30%; further: 0% is about no effect
D1 agonist = Allosteric Agonists of the Human D1 Dopamine Receptor: qHTS. D(1A) dopamine receptor (Homo sapiens), P21728. HEK293 T-REx D1 cells, calcium flux, agonist mode. activation, % at 2 µM. hit rate 1% among 360,000. AID 504660, 2011; in the data active means activation above about 30%; further: 0% is about no effect
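Tetracycline-induced HEK293 TREx D1 cells, force-coupled to calcium signalling, were dye-loaded with a no-wash calcium kit. Compound was pin-added after a 10 s baseline. Fluorescence was read kinetically at 1 cycle/s for 180 s, with calcium rises flagged as agonism.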
The depositor's hits bear a star; ? = inconclusive; . = no result given; ! = not confirmed by another sample.

SMILES	D3 ag	D1 antagonist	DRD3 antagonist	D1 potentiator	D1 agonist
Fc1ccccc1Cc1cn2cc(-c3ccc(Cl)cc3)nc2s1	8.6	-6.6	.	-1.9	12.4
COc1cc(CNCc2c(C(=O)O)c(C)n(Cc3cccc(Cl)c3)c2C)cc(OC)c1OC	-10.0	-6.9	.	-2.5	4.8
Clc1ccccc1N1CCN(Cc2c[nH]c3ccccc23)CC1	-28.8	.	-78.1*	.	.
O=C1C=C(NCc2ccccc2)c2ccccc2C1=O	-14.0	10.3	-70.7*	-1.6	2.5
CN(C)CCC=C1c2ccccc2C(C)(C)c2ccccc21	-16.5	.	.	.	.
O=C(c1cc2c(s1)-c1ccccc1OC2)N1CCN(c2ccc(F)cc2)CC1	-8.0	4.0	.	-1.1	1.9
COc1cc(C(=O)Nc2nnc(C3CC3)s2)ccc1OCc1c(C)noc1C	-6.0	-32.2*	-3.0	-5.2	1.8
O=C(N/N=C/c1ccccc1Cl)c1n[nH]c2c1CCCC2	2.7	-28.7	-6.9	-3.7	2.2
Cc1oc2c(c(=O)c1C)C(=O)CC(c1ccccc1)C2 (configuration not stated)	4.0	27.7	9.0	-0.9	0.0
CCn1c(=O)c(C(=O)NCCN2CCCCC2)c(O)c2ccccc21	-12.2	-0.4	-92.5*	3.2	4.7
COc1cc(Cl)c(C)cc1NC(=O)CNC(C)c1ccccc1OC (configuration not stated)	-17.0	-5.3	-12.4	-6.8	2.5
O=C(O)c1cc(F)c(S(=O)(=O)N2CCN(S(=O)(=O)c3ccc4c(c3)OCCO4)CC2)cc1F	.	-18.0	.	-1.6	1.1
Cc1nc2c(=O)n(C)c(=O)n(C)c2nc1Cl	-21.5	-18.7	-50.5*	-2.2	6.9
COc1ccc(OCC(O)Cn2c(=N)n(Cc3ccccc3)c3ccccc32)cc1 (configuration not stated)	1.5	-46.0*	-12.9	-19.7	48.4*
Cc1cc2oc(=O)cc(CN3CCCCC3)c2cc1C(C)C	0.4	-21.8	-78.0*	-4.5	6.2
C=CCNc1ncnc2c1cnn2-c1ccc(C)cc1C	1.9	17.2	-1.2	4.3	-0.5
CC(NC(=O)CN1CCN(c2ccc(Cl)cc2)CC1)c1ccccc1 (configuration not stated)	9.2	-13.3	-0.6	-12.2	3.7
CCn1c(SCC(=O)c2[nH]c(C)c(C(C)=O)c2C)nnc1-c1ccccc1	-5.1	-34.9*	-22.9	-5.1	8.6
Cc1nn(-c2ccc(F)cc2)c(-n2cccc2)c1C(=O)NCCCN1CCN(c2cccc(Cl)c2)CC1	-10.2	-33.0*	.	-3.6	6.2
CS(=O)(=O)c1ccc2nc(NC(=O)c3ccccc3Cl)sc2c1	-15.2	2.8	0.0	-8.5	6.8
COCCNc1ncnc2c1[nH]c1ccccc12	1.3	-37.1*	2.2	-15.2	9.5
O=C(NNC(=S)Nc1cccc2ccccc12)c1cccc(Br)c1	0.3	-5.2	?	0.7	4.8
Oc1c(Cl)cc(Cl)c2cccnc12	-7.9	13.8	-61.4*	0.3	5.7
CCOc1ccc2nc(SCC(=O)c3ccccc3)sc2c1	0.0	-42.5*	6.1	2.2	22.5
O=S(=O)(Nc1ccc(-n2cccc2)cc1)c1ccc(Cl)cc1Cl	-1.4	-6.0	-52.6*	-0.6	0.9
SMILES	D3 ag	D1 antagonist	DRD3 antagonist	D1 potentiator	D1 agonist
N#CCCn1c(=O)n(CCC#N)c2ccccc21	-0.4	-38.3*	-7.9	-7.7	0.6
Cc1ccc(NC(=O)CCNS(=O)(=O)c2ccccc2F)cc1S(=O)(=O)N1CCOCC1	4.3	-58.5*	-0.1	-3.3	1.5
CCCCN(CC)C(=O)CSc1c2c(nc3ccc(Cl)cc13)CCCC2	0.2	-0.2	.	-2.5	2.0
O=C(Nc1ncc(S(=O)(=O)c2ccc([N+](=O)[O-])cc2)s1)c1ccccc1F	-15.8	-12.0	-10.3	8.3	37.9*
CCc1nc2ccc(C(=O)Nc3cc(-c4ccccc4)ccc3OC)cn2c1N(C)Cc1nccs1	6.6	.	34.0	.	.
COc1cc(C2c3cc4c(cc3OC(Nc3ccc(C(=O)O)cc3)C2C)OCO4)cc(OC)c1OC (configuration not stated)	32.7*	.	111.7	.	.
COc1ccc(S(=O)(=O)N(Cc2nc(-c3ccc(Cl)cc3)no2)C2CCCCC2)cc1	-16.6	2.2	.	-1.6	16.9
O=c1n(Cc2ccc(F)cc2Cl)c2ccccc2c2nc(-c3ccccc3)nn12	-9.4	6.4	.	-0.1	0.6
N#CC1=C(N)Oc2n[nH]c(-c3ccccn3)c2C1c1c(F)cccc1Cl (configuration not stated)	1.5	-31.2*	8.4	-6.6	1.8
Cc1cc(Cl)ccc1-c1nc(NC(C)C)nc2ccsc12	-3.6	.	-0.5	.	.
COc1ccccc1-c1nnc(NC(=O)c2ccc(S(=O)(=O)N(C)Cc3ccccc3)cc2)o1	4.1	-5.8	-77.9*	2.5	2.4
Cc1nn(-c2ccccc2)c(OC(=O)c2ccc(F)cc2)c1S(=O)(=O)c1ccccc1	2.2	-0.9	.	-2.8	-1.1
CCOC(=O)c1cc2c(ccn2C)n1CC(=O)N(Cc1ccccc1)c1ccc(F)cc1	-29.9	-36.8*	15.8	0.2	1.6
OC(CC#CCN1CCCCC1)(c1ccccc1)c1ccccc1	-36.4	-17.6	-51.5*	-4.7	10.2
COC(=O)CN1C(C(=O)c2ccccc2)=C(OC(=O)c2ccc(F)cc2)c2ccccc2S1(=O)=O	-6.8	-78.2*	.	-1.3	-0.5
CCOc1ccccc1C(=O)N(Cc1ccc(C)o1)C1CCS(=O)(=O)C1 (configuration not stated)	0.0	-10.1	3.4	-5.7	2.5
Cc1cc(C)c(Nc2cc(S(=O)(=O)O)c(N)c3c2C(=O)c2ccccc2C3=O)c(C)c1	-4.2	-15.2	-26.5	-2.5	39.9*
CN=c1scc(-c2ccc(F)cc2)n1/N=C/c1ccc(O)c(O)c1	94.6*	-10.2	0.9	-5.0	3.2
O=[N+]([O-])c1cc2c(cc1/C=N/n1c(-c3ccccn3)n[nH]c1=S)OCO2	-2.7	-16.5	-50.1*	-0.1	1.6
Nc1ncc(S(=O)(=O)NCc2cccc(Cl)c2)cn1	13.2	7.3	.	-3.9	1.3
Cc1ccc(S(=O)(=O)N(CC(=O)Nc2c(C)cccc2C)c2cccc(Cl)c2)cc1	-5.4	-85.4*	.	1.2	1.1
Cc1cc(N)n2nc(-c3ccccc3)cc2n1	-12.2	-40.6*	-6.3	-8.3	1.3
C=CCNc1nc(-c2ccccc2)nc(-n2ccnc2)n1	0.9	-4.0	-4.9	-10.1	0.5
